# A number with no mark means an inactive call. The source made the active and inactive calls.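 How the source made its calls, unless noted: active means luciferase signal above three times the same-plate solvent-only control wells; inactive means the rest.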
# Legend:
# [1] = target: 6-phosphogluconate dehydrogenase, decarboxylating (Homo sapiens) (UniProt P52209); test: 6PGD enzyme inhibitors, primary screen, biochemical, human, recombinant enzyme, NADPH absorbance (AID 1159550;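 active means at least 20% inhibition of 6-phosphogluconate dehydrogenase activity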); conditions: recombinant 6PGD, NADPH absorbance 341 nm; at 10 µM; active compounds read high
# 6-phosphogluconate dehydrogenase, decarboxylating (Homo sapiens), sequence (P52209 whole entry, looked up, the tested form may be a part): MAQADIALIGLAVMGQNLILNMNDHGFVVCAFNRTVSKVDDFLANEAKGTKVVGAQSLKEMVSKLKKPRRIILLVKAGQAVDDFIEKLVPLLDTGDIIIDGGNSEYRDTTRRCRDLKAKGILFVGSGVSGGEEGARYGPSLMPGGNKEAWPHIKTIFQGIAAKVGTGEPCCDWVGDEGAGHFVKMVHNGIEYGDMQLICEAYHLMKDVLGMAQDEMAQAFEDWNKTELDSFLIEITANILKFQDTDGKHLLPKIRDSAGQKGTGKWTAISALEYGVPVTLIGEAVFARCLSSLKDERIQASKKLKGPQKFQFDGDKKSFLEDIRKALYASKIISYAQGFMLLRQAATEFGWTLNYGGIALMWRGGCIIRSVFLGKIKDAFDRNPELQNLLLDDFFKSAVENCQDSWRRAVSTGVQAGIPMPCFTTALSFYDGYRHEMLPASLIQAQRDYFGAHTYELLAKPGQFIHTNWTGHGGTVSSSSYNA
# [2] = target: Mitogen-activated protein kinase 7 (Homo sapiens) (UniProt Q13164); test: ERK5 transactivation activators in reporter cells, primary screen, cell-based, HTS (AID 1508626); conditions: HeLa Gal4-ERK5 transactivation, 18 h, at 5 µM, active compounds read high;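 further: luciferase driven by Gal4-ERK5 fusion binding five Gal4 sites before minimal TATA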
# Mitogen-activated protein kinase 7 (Homo sapiens), sequence (Q13164 whole entry, looked up, the tested form may be a part): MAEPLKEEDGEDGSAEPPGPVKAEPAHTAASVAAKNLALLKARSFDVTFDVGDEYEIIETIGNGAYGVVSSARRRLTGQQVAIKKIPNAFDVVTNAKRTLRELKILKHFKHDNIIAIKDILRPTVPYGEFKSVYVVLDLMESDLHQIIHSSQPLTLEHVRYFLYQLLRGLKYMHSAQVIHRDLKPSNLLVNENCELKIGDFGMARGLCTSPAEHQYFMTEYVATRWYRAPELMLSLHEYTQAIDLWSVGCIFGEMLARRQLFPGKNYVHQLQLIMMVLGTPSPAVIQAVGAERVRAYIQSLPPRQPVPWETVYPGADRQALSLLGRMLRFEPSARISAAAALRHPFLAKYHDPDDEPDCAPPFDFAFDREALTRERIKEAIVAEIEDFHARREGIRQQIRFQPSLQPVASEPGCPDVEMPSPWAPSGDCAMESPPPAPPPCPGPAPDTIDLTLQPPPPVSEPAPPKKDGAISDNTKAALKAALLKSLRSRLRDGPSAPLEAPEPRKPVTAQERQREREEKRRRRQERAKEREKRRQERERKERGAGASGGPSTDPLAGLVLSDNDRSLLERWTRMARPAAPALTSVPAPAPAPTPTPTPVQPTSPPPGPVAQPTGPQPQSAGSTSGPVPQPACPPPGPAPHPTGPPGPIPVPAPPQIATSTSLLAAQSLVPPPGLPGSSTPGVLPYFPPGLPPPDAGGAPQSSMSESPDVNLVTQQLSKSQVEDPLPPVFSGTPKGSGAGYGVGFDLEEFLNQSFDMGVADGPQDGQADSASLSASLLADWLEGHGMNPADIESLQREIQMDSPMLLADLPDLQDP
Structure (SMILES),inhibition [1] [%],luciferase signal [2]
C=C1CCC2C(CC2(C)C)C(=C)CC/C1=N/O (configuration not stated),16.7,88 AU
CC(=O)OC1C[C@@]2(C)[C@H](c3ccoc3)OC(=O)[C@H]3O[C@]32[C@@]2(C)C1[C@]1(C)C(C[C@H]2OC(C)=O)C(C)(C)[C@H](OC(C)=O)C[C@@H]1OC(C)=O (some centres not stated),-3.59,24 AU
COC(=O)CC1C(C)(C)C(OC(C)=O)[C@@H]2[C@@H](OC(C)=O)[C@]34O[C@@]2(O)[C@]1(C)C3CC[C@]1(C)C4=CC(=O)O[C@H]1c1ccoc1 (some centres not stated),-1.28,12 AU
NC(=O)NCCC[C@H](N)C(=O)O,15.5,72 AU
CC(=O)NC(Cc1c[nH]c2ccccc12)C(=O)O (configuration not stated),-6.76,64 AU
COc1c(O)cc2c(-c3ccccc3)cc(=O)oc2c1OC,-3.61,48 AU
Cc1cc(O)c2c(c1O)C(=O)c1c(O)cc(C)c(O)c1C2=O,2.78,48 AU
COc1cc(OC)c2c(=O)c(OC)c(-c3ccc(OC)c(OC)c3)oc2c1,1.73,68 AU
C/C1=C\CCC(=O)C2CC(C)(C)C2CC1 (configuration not stated),-1.45,60 AU
O=C(O)c1cc(O)c2c(c1)C(=O)c1cc(O)cc(O)c1C2=O,6.18,76 AU
C[C@@H]1CC[C@@]2(OC1)O[C@H]1C[C@H]3[C@@H]4CC[C@H]5C[C@@H](O)CC[C@]5(C)[C@H]4CC[C@]3(C)[C@H]1[C@@H]2C,-2.45,36 AU
CC(=O)O[C@@H]1c2c(ccc3ccc(=O)oc23)OC(C)(C)[C@@H]1OC(=O)CC(C)C,-10.5,188 AU
COC(=O)C1=CO[C@@H](O[C@@H]2O[C@H](CO)[C@@H](O)[C@H](O)[C@H]2O)[C@@H]2[C@@H](C)[C@@H](O)C[C@H]12,6.61,20 AU
CC1C2[C@]3(CC[C@H]1C)CCC1(C)[C@@]2(C=CC2[C@@]4(C)CCC(=O)C(C)(C)C4CC[C@]21C)OC3=O (some centres not stated),17.9,100 AU
COC(=O)C[C@H]1C(C)(C)C2(O)OC34CC2C(=O)[C@]1(C)C3CC[C@]1(C)C4=CC(=O)O[C@H]1c1ccoc1 (some centres not stated),4.12,20 AU
COC(=O)CC[C@@H](C)[C@H]1CC[C@H]2[C@@H]3[C@H](O)C[C@@H]4C[C@H](O)CC[C@]4(C)[C@H]3C[C@H](O)[C@]12C,-4.15,252 AU (active)

Structure (SMILES),inhibition [1] [%],luciferase signal [2]
COc1ccc(CC(=O)c2ccc(O)cc2O)cc1,17.5,76 AU
CC(=O)O[C@@H]1C[C@H]2C(C)(C)[C@@H](O)CC[C@]2(C)[C@H]2CC[C@@]3(C)[C@H](c4ccoc4)OC(=O)[C@H]4O[C@]43[C@@]21C,-6.19,108 AU
CC1CCC(C(C)C)C(OC(=O)c2ccccc2)C1 (configuration not stated),3.54,48 AU
COc1ccc2c(c1)CC[C@@H]1[C@@H]2CC[C@]2(C)[C@@H](O)CC[C@@H]12,-8.02,36 AU
CC1(C)CC[C@]2(C(=O)O)CC[C@]3(C)C(=CC[C@@H]4[C@@]5(C)CC[C@H](O)[C@@](C)(CO)[C@@H]5CC[C@]43C)[C@@H]2C1,-1.09,76 AU
CC1(C)[C@@H](O)CC[C@]2(C)[C@H]3C(=O)C=C4[C@H]5C[C@@](C)(C(=O)O)CC[C@]5(C)CC[C@@]4(C)[C@]3(C)CC[C@@H]12,-38.1,24 AU
CN1CCCC1c1cccnc1 (configuration not stated),17.4,56 AU
O=c1oc2ccccc2cc1O,15.9,36 AU
CCOC(=O)c1c(C)cc(OC)cc1O,13.5,84 AU
OC[C@@H](O)[C@@H](O)C(O)[C@H](O)[C@@H](O)CO (some centres not stated),-5.44,56 AU
CC(=O)OC[C@H]1O[C@@H](Oc2cc(OC(C)=O)c3c(=O)cc(-c4ccc(OC(C)=O)cc4)oc3c2)[C@H](OC(C)=O)[C@@H](OC(C)=O)[C@@H]1OC(C)=O,6.51,80 AU
COc1ccc(-c2cc(=O)c3c(O)c(OC)c(O[C@@H]4O[C@H](CO[C@@H]5O[C@@H](C)[C@H](O)[C@@H](O)[C@H]5O)[C@@H](O)[C@H](O)[C@H]4O)cc3o2)cc1,-2.78,76 AU
COc1cc(C)c(C(=O)Oc2cc(C)c(C(=O)O)c(O)c2C)c(O)c1C=O,2.14,120 AU
COc1ccc(-c2cc(=O)c3ccccc3o2)cc1OC,-3.02,76 AU
CC(=O)/C=C\[C@@H]1[C@@]2(C)CCCC(C)(C)C2CC[C@@]1(C)O (some centres not stated),14.1,348 AU (active)
